High-throughput results from PubChem BioAssay.
A selection: hits, their analogues and other compounds. The true share with any hit is near 19%.
KB-V1 MDR tox = qHTS assay for MDR1-selective chemotherapeutics: Primary screen using the drug-selected MDR subline cells KB-V1 | KB-V1 MDR cells viability, CellTiter-Glo, 72 h | Potency, µM (titrated, usually from 46.1 µM), hits mostly cytotoxic | 400,000 tested, 3.4% active | AID 1347076, 2019; further: nearly all actives have a fitted effect of over 60% in size
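Cells of the MDR subline KB-V1 are plated, dosed with compound at multiple concentrations, and incubated 72 h at 37 degrees C; CellTiter-Glo is then added and luminescence read after 10 min.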
DT40 TDP1 CPT = qHTS for Inhibitors of human tyrosyl-DNA phosphodiesterase 1 (TDP1): qHTS in cells in presence of CPT | 420,000 tested, 12% active | Potency, µM (top dose mostly 46.2 µM), for the others: at the highest dose activity change, negative = growth inhibition, most hits filed as inhibitors | chicken DT40 Tdp1-/-;hTDP1 cells + 20 nM CPT, ATP luminescence, 48 h; further: nearly all actives have a fitted effect of over 55% in size
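Cell growth measured by CellTiter-Glo luminescence after a minimum 48 h, 37 C compound exposure with 20 nM CPT in Tdp1-knockout DT40 cells stably expressing hTDP1, seeded 400/well; qHTS titration format.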
HT1080NT lethal = qHTS for induction of synthetic lethality in tumor cells producing 2HG: qHTS for the HT-1080-NT fibrosarcoma cell line; HT-1080-NT fibrosarcoma viability, CellTiter-Glo ATP luminescence, 48 h; AID 686970, 2013; Potency, µM (series often up to 46.1 µM), without a hit: top-dose activity, negative = less viability, most hits filed as cytotoxic; 360,000 tested, 1.6% active;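 further: NT is the 2HG producing partner of a matched IDH1 knockdown line; 0% = DMSO-treated cells and -100% = media-only wells without cells; nearly all actives have a fitted effect of over 55% in size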
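Fibrosarcoma NT cells, 750 per well in 5% FBS RPMI, were exposed to compound for 48 hours. Viability: CellTiter-Glo luminescence.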
HT1080 IDH1KD tx = qHTS for induction of synthetic lethality in tumor cells producing 2HG: qHTS for the HT-1080-IDH1KD cell line | Potency, µM (top dose mostly 46.1 µM), for inactives: at the highest dose activity, negative = toxicity, most hits filed as cytotoxic | AID 686971, 2013 | HT-1080 IDH1 knockdown viability, ATP luminescence, 48 h | 360,000 tested, 2% active;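 further: 0% = DMSO wells and -100% = cell-free medium wells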
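HT-1080-IDH1KD cells (IDH1 knocked down), 750/well in RPMI with 5% FBS, treated with compound 48 h at 37 degrees C. Viability by CellTiter-Glo luminescence, normalised to DMSO and no-cell wells; concentration-response curves classed.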
KB-3-1 cytotox = qHTS assay for MDR1-selective chemotherapeutics: Primary screen using the parental adenocarcinoma cell KB-3-1; Potency, µM (top dose mostly 46.1 µM), hits mostly cytotoxic; 400,000 tested, 1.4% active; KB-3-1 viability, CellTiter-Glo ATP luminescence, 72 h; further: nearly all actives have a fitted effect of over 60% in size
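Parental KB-3-1 adenocarcinoma cells in phenol-red-free DMEM with 10% FBS were pin-treated with compounds at several concentrations, incubated 72 h at 37 °C, and viability read by CellTiter-Glo luminescence; concentration-effect curves were fitted after normalization.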
DT40 TDP1 no CPT = qHTS for Inhibitors of human tyrosyl-DNA phosphodiesterase 1 (TDP1): qHTS in cells in absence of CPT; DT40 Tdp1-/- hTDP1 cells, no CPT, ATP luminescence, 48 h; Potency, µM (titrated, usually from 46.2 µM), without a hit: top-dose activity change, negative = growth inhibition, most hits filed as inhibitors; 420,000 tested, 15% active; further: nearly all actives have a fitted effect of over 55% in size
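Seeded 400 DT40-hTDP1 cells/well (vehicle DMSO, no 20 nM CPT); pinned compounds; ≥48 hr at 37 °C; CellTiter-Glo luminescence as viability measure.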
* hit, by the source's call; i = inactive; u = inconclusive; x = no result shown. The call rests on the fitted dose curve; in most records, active means well fitted curve in the direction sought with a large enough effect; inconclusive means small, poorly fitted or top-dose-only effect, or another doubt; inactive means no such curve, though single readings can be large; an effect the other way counts as inactive or inconclusive. Unless noted, on the % scale 0 is the no-effect control and ±100 the full control effect; potency means the concentration at half of the fitted maximal effect.

SMILES | KB-V1 MDR tox | DT40 TDP1 CPT | HT1080NT lethal | HT1080 IDH1KD tx | KB-3-1 cytotox | DT40 TDP1 no CPT
CC(C)(C)c1csc(NC(=O)Cc2ccc(S(=O)(=O)N3CCOCC3)s2)n1 | u | u | -19% | u | i | 15µM*
COC(=O)C1CCCN1S(=O)(=O)c1ccc([N+](=O)[O-])cc1 (stereo unspecified) | i | -25% | 0% | 8% | i | 14%
CC(=O)Nc1ccc(OCC(O)CN2CCN(c3cccc(Cl)c3)CC2)cc1 (stereo unspecified) | 16µM* | -9% | 0% | -4% | i | -2%
CCOC(=O)c1cnn(CCOC(=O)c2ccc(OC)cc2)c1NC(=O)c1ccc(OC)cc1 | u | -26% | -4% | -4% | i | -23%
CCn1c(C)nc2cc(C(=O)OC(C(F)(F)C(F)F)C(F)(F)C(F)F)ccc21 | u | u | 3% | 10% | i | 18µM*
O=C(Nc1nnc(-c2ccc(F)cc2)o1)c1ccc(S(=O)(=O)N2CCOCC2)cc1 | u | 3.3µM* | -15% | u | 4.1µM* | 2.9µM*
COc1ccc(N=c2cc(-c3ccc(O)cc3)oc3ccccc23)cc1 | u | u | 15µM* | 16µM* | u | u
CCOC(=O)c1ccccc1NC(=O)Cn1nnc2sc3c(c2c1=O)CCCC3 | i | -15% | x | x | i | 1%
CCOc1ccc(Br)cc1S(=O)(=O)Nc1ccc(C(=O)Nc2ccc(C)cc2)cc1 | 7.3µM* | u | -11% | -17% | i | u
O=C(Nc1cccnc1)c1ccc(NC(=O)c2ccco2)cc1 | i | -16% | 30% | 23% | u | -14%
Cc1ccc(S(=O)(=O)N2CCCC(C(=O)NCCc3ccc(Cl)cc3)C2)cc1 (stereo unspecified) | i | u | -26% | -23% | i | u
CCOC(=O)N1CCN(C(=O)c2cc3c(=O)[nH]c4ccccc4c3s2)CC1 | i | u | 2% | 10% | i | 16µM*
CC1=C(C#N)C(c2ccoc2)C(C(=O)OCc2ccccc2)=C(N)S1 (stereo unspecified) | i | -26% | -2% | -6% | i | 26µM*
Cc1cccc(COCC(Cc2ccccc2)N2CCN(C(=O)c3ccc(C(F)(F)F)cc3)CCC2=O)c1 (stereo unspecified) | 12µM* | 23µM* | -2% | -29% | 21µM* | 21µM*
COc1ccc(-c2[nH]ncc2N=Nc2cc(C)cc(C)c2)cc1 | u | 0.21µM* | 18µM* | 21µM* | u | 10µM*
CN(C)c1ccc(/C=N/NC(=O)Cn2nnc3ccccc32)cc1 | i | -7% | 8% | 16% | i | -24%
CCCCCC(=O)N1C[C@@H](O)[C@H](n2cc(-c3ccc(F)cc3)nn2)C[C@@H]1c1ccc(Cl)cc1 | u | 16µM* | -24% | u | u | 15µM*
COc1cccc(-c2cc(C(=O)Nc3ccc(OC)cc3OC)no2)c1 | i | 4% | x | x | i | -15%
COc1ccc(-c2nc(Cn3c(SCc4cccc(F)c4)nc4ccncc43)c(C)o2)cc1OC | i | u | -24% | -7% | i | u
CCCN1C(=O)SC(CC(=O)Nc2ccccc2C)C1=O (stereo unspecified) | u | u | -2% | 0% | i | u
COc1ccccc1/C=C(/C(=O)OCC(=O)Nc1ccccc1C(C)C)c1ccccc1 | i | u | -26% | -13% | i | 21µM*
CN(C)C(=O)c1ccc(NC(=O)COC(=O)Cn2cc(C(F)(F)F)ccc2=O)cc1 | i | -6% | 7% | -2% | i | -1%
Cc1cc(C)c2ccc(N)nc2c1O | i | 23µM* | 10µM* | u | u | 18µM*
Cc1ccc(S(=O)(=O)N2CCN(C(=O)CSc3ncn[nH]3)CC2)cc1 | i | -7% | 1% | -1% | i | -17%
Cc1cc(NC(=O)Nc2csc3c2CCCC3)ccc1Br | u | 8.2µM* | x | x | u | 9.2µM*
SMILES | KB-V1 MDR tox | DT40 TDP1 CPT | HT1080NT lethal | HT1080 IDH1KD tx | KB-3-1 cytotox | DT40 TDP1 no CPT
Cc1ccc(S(=O)(=O)N2CCC(C(=O)OCC(=O)N(Cc3ccccc3)C(C)C)CC2)cc1C | i | -4% | 3% | 5% | i | u
Oc1ccccc1/C=N/Nc1ccccc1 | i | -10% | u | 9.2µM* | i | -6%
O=[N+]([O-])c1ccc(NN=Cc2cc(Br)ccc2O)nc1 | u | 2.6µM* | 7.3µM* | 4.6µM* | i | 1.3µM*
O=C(COC(=O)c1ccc(-c2ccc([N+](=O)[O-])cc2)o1)NC(=O)NC1CCCCC1 | i | u | 8% | 11% | u | u
NCCCNCCCCNC(=O)C(O)NC(=O)CCCCCCN=C(N)N (stereo unspecified) | x | 1.2µM* | x | x | x | 1.2µM*
Cc1cccc(C)c1NC(=O)CN1CCN(C(=O)CCC(=O)N2CCC(c3ccccc3)=N2)CC1 | i | 12% | 6% | 2% | i | -3%
CCC(=O)c1ccc(OCC(=O)Nc2cc(S(=O)(=O)N3CCCCC3)ccc2N2CCN(CC)CC2)cc1 | i | u | -27% | u | i | 18µM*
CCOC(=O)N(C)c1c(CC)nc2c(OCCC3CCCCC3)cccn12 | i | u | u | u | i | 16µM*
Clc1ccc(CCNC(c2ccc(Cl)cc2)c2nnc(-c3ccccc3)o2)cc1 (stereo unspecified) | i | u | x | x | i | 23µM*
O=C(CSc1cn(CC(=O)N2CCCCC2)c2ccccc12)Nc1ccc(C(F)(F)F)cc1 | x | -16% | x | x | x | -23%
CCn1c(SCC(=O)Nc2cc(C)on2)nc2c(c1=O)SC(C)C2 (stereo unspecified) | u | -16% | 4% | 2% | i | u
COc1ccc(C)cc1NC(=O)CSc1nc(=O)n(Cc2ccco2)c2c1CCC2 | i | u | x | x | i | u
